Bioassay records as filed in PubChem BioAssay.
Sampled rows, rich in hits. Any-hit rate of the full collection: about 0.37%.
IMPase Li cell: qHTS Assay for Identifying the Cell-Membrane Permeable IMPase Inhibitors: Potentiation with Lithium | CHO-M1 cells, IP1 TR-FRET (IP-One), carbachol + lithium | Potency, µM (highest dose often 59.4 µM), without a hit: top-dose activity, negative = IMPase inhibition, actives largely listed as inhibitors | 210,000 compounds, 0.35% hits | AID 1457, 2008;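 note: IP1 builds up when IMPase is blocked and the TR-FRET signal falls; potency is the fitted concentration of half-maximal effect; plate controls were basal vehicle for no effect and high inhibitor control for full effect; nearly all actives have a fitted effect of over 50% in size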
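CHO-M1, 2000 cells/well, 16–30 h culture; cpd + low Li+, 30 min 37C; lysis with d2-IP1/Eu-anti-IP1 Ab, 10 min RT; TR-FRET 665/620 ratio and 620 channel; AC50 via Hill.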
PTAP TSG101 blk: qHTS Assay for Iinhibitors of HIV-1 Budding by Blocking the Interaction of PTAP/TSG101; AID 493005, 2010; Potency, µM (doses to about 115 µM), for inactives: top-dose activity change, negative = inhibition, hits mostly inhibitors; Fluorescence polarization, FITC-PTAP peptide / Tsg101 binding; 340,000 tested, under 10 active; Tumor susceptibility gene 101 protein (Homo sapiens), Q99816; active = well fitted inhibition curve with a large enough effect in the main read-out, with a control signal flat, not every such curve was filed as active; note: potency is the fitted concentration of half-maximal effect; % of control where 0% means no effect
Target sequence (Q99816 whole entry, looked up): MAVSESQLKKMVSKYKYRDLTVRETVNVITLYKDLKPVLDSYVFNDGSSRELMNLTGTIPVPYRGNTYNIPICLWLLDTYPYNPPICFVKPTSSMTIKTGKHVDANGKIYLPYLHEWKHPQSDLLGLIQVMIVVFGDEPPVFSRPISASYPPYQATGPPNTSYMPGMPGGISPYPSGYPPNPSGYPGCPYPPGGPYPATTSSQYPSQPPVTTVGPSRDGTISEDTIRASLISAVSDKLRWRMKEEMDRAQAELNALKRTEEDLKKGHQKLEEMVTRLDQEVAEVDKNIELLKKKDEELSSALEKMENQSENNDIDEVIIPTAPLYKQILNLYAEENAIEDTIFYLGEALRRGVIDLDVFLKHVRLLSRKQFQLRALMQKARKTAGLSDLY
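Compounds were pin-transferred onto Tsg101 binding domain (10 uM final) in HEPES pH 7.5 buffer, then FITC-PTAP peptide was added at 50 nM final. After 20 min at RT, polarization reported peptide displacement across a qHTS concentration series.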
CBFb RUNX1 block: qHTS Assay for Compounds Blocking the Interaction Between CBF-beta and RUNX1 for the Treatment of Acute Myeloid Leukemia. Runt-related transcription factor 1 (Homo sapiens) + Core-binding factor subunit beta …. AlphaScreen CBFb-His/RUNX1-biotin binding, biochemical. Potency, µM (doses to about 59.8 µM), without a hit: at the highest dose activity, negative = inhibition, usual class: inhibitors. 230,000 tested, under 10 active; note: % of control where 0% means no effect
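CBFb-His/RUNX1-biotin, 30 nM each, preincubated 20 min RT; compound 15 min RT; Ni + streptavidin beads 50 ng each, 90 min RT; AlphaScreen read.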
A-T KAP1 phos: qHTS Assay for Identifying a Potential Treatment of Ataxia-Telangiectasia; F2112 A-T fibroblasts, KAP-1 phosphorylation AlphaLISA; neocarzinostatin DNA damage 30 min before lysis; Potency, µM (doses to about 57.5 µM), without a hit: top-dose activation, hits mostly activators; 320,000 compounds, 0.19% hits; AID 485349, 2010; note: potency is the fitted concentration of half-maximal effect; % of control where 0% means no effect; nearly all actives have a fitted effect of over 45% in size
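ATM-like activity read as KAP-1 phosphorylation via AlphaLISA donor/acceptor antibody pairs after lysis and 6 hr at 25C. Cells were ATM-null patient fibroblasts (F2112, hTERT), dosed 60 min, then exposed to the DSB inducer NCS for 30 min.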
* = called active by the depositor; u = inconclusive; x = no result given; [ ] = another dose, or the depositor's remark. Unless noted, calls come from the whole dose curve; as a rule, active = well fitted curve in the direction sought with a large enough effect; inconclusive = small, poorly fitted or top-dose-only effect, or another doubt; inactive = no such curve, though single readings can be large; an effect the other way counts as inactive or inconclusive.

SMILES	IMPase Li cell	PTAP TSG101 blk	CBFb RUNX1 block	A-T KAP1 phos
O=C(COC(=O)CSc1ccc2ccccc2c1)NC1CC1	x	-3%	6%	-7%
COc1cc(C(=O)NC(=S)N(C)Cc2ccccc2)cc(OC)c1OC	2%	-6%	-1%	3%
CCCCN(C(=O)NC(=O)Nc1ccccc1C)S(C)(=O)=O	-7%[38.3 µM]	0%	-2%	4%
O=[N+]([O-])c1ccc(/C=C/C2=NN(c3ccccc3)C(c3ccco3)C2)o1 (stereo unspecified)	8%	0%	u	-9%
N#Cc1c(-c2ccccc2)nc(SCc2nc(N)nc(N3CCCCC3)n2)[nH]c1=O	4.5µM*	-1%	8%	4%
O=C(CSc1ncnc2c1oc1ccccc12)NCc1ccc(F)cc1	25µM*	-2%	-2%	9%
COc1cc(C(=O)Nc2nc3ccc(S(C)(=O)=O)cc3s2)cc(OC)c1C	x	-2%	-6%	2%
Cc1oc2ccc(OCc3ccc(Br)cc3)cc2c1C(=O)O	x	5%	x	3.5µM*
COc1ccc([N+](=O)[O-])cc1N(CC(=O)NCCSc1ccc(C)cc1)S(C)(=O)=O	11%	0%	3%	4%
COc1cc(C(=S)N2CCCCC2)ccc1OCC(=O)N1CCCC1	19%[38.3 µM]	-6%	0%	-4%
O=C(NCc1ccco1)c1ccc2c(=O)n(-c3ccccc3)c(=S)[nH]c2c1	13µM*	1%	1%	4%
O=C(C1=C(O)C(=O)N(Cc2ccco2)C1c1cccs1)c1cccs1 (stereo unspecified)	-26%	-1%	2%	-4%
CSCC[C@H](NC(=O)c1ccc2ccccc2c1)C(=O)N1CCC2(CC1)NCCc1[nH]cnc12	x	-6%	x	-4%
Cc1nc(C(=O)NCCC(C)C)sc1C1(C)CC(c2ccccc2)=NO1 (stereo unspecified)	x	-1%	u	40µM*
COc1ccc(-c2cc(C(=O)Nc3cccc(Cl)c3)no2)cc1	x	-5%	x	10µM*
CSc1cnn(-c2ccccc2)c(=O)c1SC	11µM*	-6%	6%	-23%
O=c1c(C(c2ccc(Cl)cc2)c2c(O)nc3n(c2=O)CCS3)c(O)nc2n1CCS2	x	-12%	-10%	-8%
Fc1cccc(Cl)c1CNC(c1ccccc1)c1ccccc1	37%[38.3 µM]	-4%	u	32µM*
O=C(COc1ncnc2c(Cl)cc(Cl)cc12)NC1CCCCCC1	22µM*	1%	4%	x
CCOc1ccc(Cn2nnc(C(=O)NCc3ccc(OC)cc3)c2N)cc1	11µM*	2%	-4%	-4%
Cc1ccc(S(=O)(=O)NCC(=O)OCC(=O)c2ccc(Br)s2)cc1	10µM*	0%	-4%	-3%
CCOc1cccc(/C=C/c2ccc3cccc(O)c3n2)c1OC	x	-3%	x	7.9µM*
O=C(Nc1cccnc1Cl)c1cc2c(s1)-c1ccccc1OC2	x	0%	x	32%
CCCOc1ccc(-c2nnn(CC(=O)N3CCCC(C)C3)n2)cc1 (stereo unspecified)	x	-13%	11%	40µM*
CC(C)CCN(C(=S)Nc1cccc(C(F)(F)F)c1)C(C)c1ccccn1 (stereo unspecified)	x	-3%	14%	23%
SMILES	IMPase Li cell	PTAP TSG101 blk	CBFb RUNX1 block	A-T KAP1 phos
COc1ccccc1/C=C\C(=O)O	-1%	x	8%	x
COc1nc(-c2ccccc2)ccc1-c1noc(-c2ccc(F)cc2)n1	8.9µM*	x	0%	1%
Cc1nc(NC(=O)c2ccc(OCC(C)C)cc2)sc1Cc1ccc2c(c1)OCO2	10%	0%	-1%	3%
COc1ccc(-c2nc3n(c2C)Cc2ccccc2-3)cc1	x	-7%	-1%	22µM*
COC(=O)/C=C(\C)NC(=O)c1ccc(F)cc1	-5%[38.3 µM]	1%	-7%	x
N=C1C(c2nc3ccccc3c(=O)[nH]2)=C(O)CN1CCc1ccccc1	11µM*	0%	3%	-2%
CCCn1nc(NC(C)=O)c2cc3cccc(C)c3nc21	x	-1%	x	14µM*
Cc1c(O)ccc2cc(S(=O)(=O)c3ccccc3)c(=O)oc12	x	0%	x	13µM*
CCOC(=O)C1CCN(C(=O)/C(C)=C\c2ccccc2)CC1	3%	-12%	3%	5%
